Source: PubChem (Broad Institute)
INS-1E GSIS act: GLuc luminescence reporter in INS-1E cells, primary screen for activators of glucose-dependent secretion of insulin; AID 743287; 370,000 compounds, 0.61% hits; activation, % at 16.6 µM; INS-1E GLuc reporter insulin secretion, 2-3 h;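 active = lowest replicate activation of at least 40%, so every replicate reaches that level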;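 also: 0% = median of neutral control wells and 100% = median of IBMX positive control wells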
rRNA inh HTS: inhibitors of bacterial rRNA selective over humanized ribosomes | E. coli WT GFP vs humanized-ribosome RFP mutants, fluorescence, 24 h; active compounds read low; DMSO median 0, no signal -100 | GFP signal change (wild-type ribosome), % (test concentration not listed) | 350,000 compounds, 1.6% hits;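 active = significant combined selectivity score with lowered wild-type GFP, culture density cut under 30%, mutant RFP and density less affected; inactive = any of these conditions unmet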
CaV13 FRET inh: Primary screen for inhibitors of IQ motif and Ca2+-dependent inactivation inhibitor domain binding in CACNA1D, Förster resonance energy transfer in living cells, … | HEK cells, CFP/YFP FRET ICDI-IQ, plate reader, 10 min; percent FRET-ratio fall versus neutral wells | inhibition, % at 12.3 µM | 340,000 compounds, 0.098% hits | AID 743397;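 active = mean replicate inhibition of at least 30% and at least 1% of replicates passing that level; inconclusive = only one of the two criteria is met; inactive = neither criterion is met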;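 also: 0% = median of the neutral control wells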
DENV2 CPE: protects cells from dengue virus 2 cytopathic effect | DENV2-infected cells, cytopathic effect rescue, plate reader | CPE inhibition, % at 9.99 µM | 350,000 compounds, 1.7% hits; in the data active = CPE inhibition above about 20%, passing the limit was not always enough; inconclusive = no clear call, values can overlap the other calls; tested in BHK-21 cells;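 also: 0% = median of neutral control wells and 100% = median of positive control wells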
ERAP1 HTS inh: inhibitors of human ERAP1 aminopeptidase; Q9NZ08; recombinant ERAP1, Leu-AMC fluorescence, 60 min; inhibition, % at 10.7 µM; 340,000 compounds, 0.15% hits; AID 652197;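 active = mean replicate inhibition of at least 30%, or all replicates individually reaching that 30% level; inactive = mean below 30% and not every replicate reaching it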;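 also: 0% = neutral control wells and 100% = L-leucinethiol positive control wells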
PGC1a acetyl inh: modulators of PGC1a acetylation; U2OS PGC1a acetylation, AlphaScreen anti-acetyl-lysine; with virally co-expressed GCN5 acetyltransferase; inhibition, % at 15.6 µM; 350,000 compounds, 0.17% hits; AID 651687;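 active = every replicate shows inhibition of at least 40%; inconclusive = mean inhibition at least 40% but some replicate below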;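 also: 0% = neutral control wells and 100% = positive control wells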
The depositor's hits bear a star; ? = inconclusive; . = not tested or not shown. Most compounds without a hit are left out; they make up all but 3.2% or so of the library.

SMILES | INS-1E GSIS act | rRNA inh HTS | CaV13 FRET inh | DENV2 CPE | ERAP1 HTS inh | PGC1a acetyl inh
C[C@H](CO)N1C[C@H](C)[C@H](CN(C)Cc2ccc(Cl)c(Cl)c2)Oc2c(NC(=O)c3cnccn3)cccc2C1=O | -6 | 1 | . | -10 | 4 | -11
O=C(N[C@@H]1CC[C@H](CCNS(=O)(=O)c2ccc(Cl)cc2)O[C@@H]1CO)c1cccc(F)c1 | -5 | -1 | . | -4 | 3 | -9
O=C(c1cccnc1)N1C[C@H]2[C@@H](c3ccccc31)[C@@H](CO)N2Cc1ccc2c(c1)OCO2 | -1 | 3 | . | 26* | 1 | -6
N#Cc1ccc(-c2ccc([C@@H]3[C@@H]4CN(Cc5cocn5)C[C@H]3N4)cc2)cc1 | 9 | -1 | . | 99* | . | -8
COc1ccc2c3c(n(C)c2c1)[C@@H](CO)N(C(=O)C1CCC1)CC31CN(Cc2cccc(F)c2)C1 | -29 | -49 | . | . | . | .
COc1ccc(CCCCCCOCc2ccccc2)cc1 | -7 | 2 | -4 | -9 | 3 | -13
CCOC(=O)N1CCC(C(=O)NNC(=O)c2ccc(Cl)cc2Cl)CC1 | 12 | 7 | -4 | 45* | -1 | 8
C[C@@H]1CN([C@@H](C)CO)C(=O)c2cccc(NC(=O)c3nc4ccccc4s3)c2O[C@@H]1CN(C)Cc1ccncc1 | 1 | -7 | . | -9 | -13 | 4
COC1=CC(=O)OC(c2cccc([N+](=O)[O-])c2)C1 (stereo not drawn) | 38 | . | -15 | 41* | 2 | .
COC(=O)c1ccc(CN2CC(=O)N3[C@H](C2)[C@@H](c2ccc(Br)cc2)[C@@H]3CO)cc1 | -1 | 0 | . | 6 | 1 | 18
CCCCN(C)CCNC(=O)c1cc2cc3ccc(OC)cc3nc2o1 | -4 | -3 | -20 | -2 | -2 | 40
Cc1ccccc1-n1sc2cc(F)ccc2c1=O | 45* | -48 | 7 | 1 | 22 | -4
CCNc1nc(NCC)n2c(SCC(=O)N(CC)C3CCCCC3)nnc2n1 | 74* | . | -3 | . | . | .
CCCCCC(=O)N1C[C@@H](n2cc(-c3ccc(F)cc3)nn2)[C@H](O)C[C@@H]1c1ccc(Cl)cc1 | -20 | -13 | -7 | 16 | -1 | 15
C[C@H]1CN([C@@H](C)CO)C(=O)c2cc(NS(C)(=O)=O)ccc2O[C@@H]1CN(C)S(=O)(=O)c1ccccc1 | 22 | 0 | . | . | . | -1
O=C(c1cc(COc2ccc(F)cc2Cl)on1)N1CCSCC1 | -2 | -37* | -8 | -5 | 3 | 5
C[C@H]1CN([C@@H](C)CO)C(=O)c2cc(NS(=O)(=O)c3cn(C)cn3)ccc2O[C@@H]1CN(C)Cc1ccc(C(=O)Nc2ccccc2N)cc1 | 20 | 8 | . | -1 | 2 | -8
COc1ccc(CNC(=O)C(c2ccncc2)N(C(=O)Cc2cccs2)c2ccccc2)cc1 (stereo not drawn) | -21 | 7 | -5 | 15 | -4 | .
CC(C)[C@@H]1CC2=C(C(=O)OC(C)(C)O2)[C@H](CCc2ccccc2)O1 | -21 | 2 | -5 | 42* | -5 | .
C[C@@H]1CCCCO[C@@H](CN(C)Cc2ccc(Cl)c(Cl)c2)[C@H](C)CN([C@@H](C)CO)C(=O)c2cc(NS(=O)(=O)c3cn(C)cn3)ccc2O1 | -9 | 2 | . | -6 | 0 | -2
CCOc1ncccc1C(=O)OCc1ccc(C#N)cc1 | 55* | . | -5 | . | . | .
C[C@@H]1CN([C@H](C)CO)C(=O)CCCn2cc(nn2)CO[C@@H]1CN(C)Cc1cccnc1 | 0 | 1 | . | . | . | 5
C[C@@H]1CN([C@H](C)CO)C(=O)c2cccc(NC(=O)NC3CCCCC3)c2O[C@H]1CN(C)S(C)(=O)=O | 0 | -2 | . | -4 | -2 | 2
CS(=O)(=O)c1ccc2nc(NC(=O)CN3C(=O)C4CC=CCC4C3=O)sc2c1 (stereo not drawn) | . | 6 | 0 | -2 | 1 | -4
CCC1CN(C(=O)NCc2ccccc2)c2ccccc2O1 (stereo not drawn) | -9 | -22* | -21 | -1 | -3 | 3
